Assay outcomes from PubChem.
A selection: hits, their analogues and other compounds. The true share with any hit is near 1.9%.
eIF4H inh = human eIF4H binding inhibitors, primary screen, translation initiation inhibitor project, biochemical, uHTS, fluorescence polarization; Eukaryotic translation initiation factor 4H (Homo sapiens), Q15056; eIF4H fluorescence polarization binding assay; inhibition, % at 35 µM; 0.94% of 290,000 active; AID 2012, 2009;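 note: calls also rest on retests at 20 µM and on dose response follow-up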
PABP1 MLLE inh = inhibitors of PABP1 MLLE–PAM2 peptide binding, primary screen, biochemical, fluorescence polarization, FITC-PAM2, GST-MLLE; Polyadenylate-binding protein 1 (Homo sapiens), P11940; inhibition, % at 20 µM; 0.36% of 360,000 active; in the data active = inhibition above about 35%, passing the limit was not always enough;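 note: plate controls were DMSO wells with GST-MLLE for no effect and wells lacking GST-MLLE protein for full effect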
14-3-3 Bad inh = inhibitors of 14-3-3 zeta/Bad binding, primary screen, biochemical, TR-FRET, bovine 14-3-3 zeta; 0.71% of 220,000 active; TR-FRET 14-3-3zeta/Dy647-pBad peptide displacement, 1 h; inhibition, % at 21.7 µM; 14-3-3 protein zeta/delta (Bos taurus), P63103;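 active = inhibition above about 70%, limit read from the data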;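 note: 0% = full 14-3-3 plus peptide FRET controls and 100% = background without 14-3-3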
Target sequence (P63103 whole entry, looked up): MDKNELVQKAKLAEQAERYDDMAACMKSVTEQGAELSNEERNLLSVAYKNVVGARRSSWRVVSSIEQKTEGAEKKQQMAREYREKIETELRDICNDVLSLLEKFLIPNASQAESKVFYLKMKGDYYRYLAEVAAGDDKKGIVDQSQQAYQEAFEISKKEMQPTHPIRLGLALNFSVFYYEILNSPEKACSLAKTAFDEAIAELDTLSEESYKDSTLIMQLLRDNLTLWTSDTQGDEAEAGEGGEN
eIF4E 4G PPI = eIF4E–eIF4G protein interaction inhibitors, primary screen, biochemical, uHTS, TR-FRET, eIF4GI fragment; Eukaryotic translation initiation factor 4E (Mus musculus) + Eukaryotic translation …; TR-FRET eIF4E-eIF4GI(517-606) binding, 2 h; inhibition, % at 21.7 µM; 0.37% of 220,000 active; AID 782, 2007;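 active = inhibition above about 30%, limit read from the data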;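 note: 0% = full FRET control wells and 100% = background wells lacking eIF4GI fragment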
PABP polyA inh = PABP poly(A) RNA binding inhibitors, primary screen, biochemical, fluorescence polarization, uHTS; Polyadenylate-binding protein 1 (Homo sapiens), P11940; calls only at 35 µM; 1% of 290,000 active; AID 2014, 2009;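 note: calls also rest on retests at 20 µM and on dose response follow-up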
The depositor's hits bear a star; i = inactive; u = inconclusive; x = no result shown; + = active, no number; [ ] = remark or other dose. Unless noted, the rule behind the calls is not given here.

SMILES	eIF4H inh	PABP1 MLLE inh	14-3-3 Bad inh	eIF4E 4G PPI	PABP polyA inh
Cc1ccnc(NC(=O)CNC(=O)c2ccccc2Br)c1	-11	6	x	x	i
C#Cc1cccc(C(=O)N2CCCC(C(=O)c3ccc(OC)cc3C)C2)c1 (centres undefined)	0	-12	x	x	i
N#C/C(=C\c1ccc(OC(=O)c2ccc(Br)s2)cc1)c1nc2ccccc2[nH]1	27	4	61	34*	i
Cc1cc(O)c(C=Nc2ccc(Cl)cn2)c(=O)o1	59*	-2	33	3	+
CCCN(CC(=O)Nc1ccccc1C)C(=O)COC(=O)CSc1ccc([N+](=O)[O-])cc1	x	40*	x	x	x
O=C(Nc1ccccc1Cl)C(Cl)C(=O)c1ccccc1 (centres undefined)	8.0*	23	-1	0	i
CCOc1ccc2c(c1)nc(SCC(=O)c1ccc(Br)s1)n2C	-10	-106	41	-20	i
O=C(Nc1ccc2[nH]ccc2c1)c1cccs1	-3	5	-4	32*	i
CN1CC(=O)Nc2ccccc2C1=O	-4	-9	x	x	i
COc1cc(NC(=O)Cn2cnc(S(=O)(=O)N3CCc4ccccc43)c2)cc(OC)c1OC	-11	7	x	x	i
COc1ccccc1NC(=O)Cc1csc(NC(=S)Nc2ccccc2)n1	-11	41*	0	1	i
CC(=O)Nc1ccc(Nc2ccc3c4c(cc(=O)n3C)-c3ccccc3C(=O)c24)cc1	80	65*	0	9	i
CCc1nnc(NS(=O)(=O)c2ccc(NC(=S)NC(=O)/C=C/c3ccc(C(C)C)cc3)cc2)s1	33	32	33	64*[fluorescence artefact?]	i
CC(=O)N1CCN(C2=Nc3cccc4cccc2c34)CC1	32	18	10	8	i
C[C@@H]1CN([C@@H](C)CO)C(=O)CCCn2nncc2CO[C@H]1CN(C)S(C)(=O)=O	x	4	x	x	x
CCCCCOCC1CC(C/C(C)=N/Nc2nc(-c3ccccc3)cs2)C(=O)O1 (centres undefined)	-14	4	81*	8	i
COc1ccc(NC(=O)COC(=O)CNS(=O)(=O)c2ccccc2)cc1OC	-5	5	-5	0	i
C[C@H]1O[C@@H](O[C@H]2CC[C@@]3(C)C(CC[C@]4(C)C3C=C[C@]35OC[C@@]6(CCC(C)(C)C[C@H]63)[C@@H](O)C[C@]54C)[C@]2(C)CO)[C@H](O)[C@@H](O[C@@H]2O[C@H](CO)[C@@H](O)[C@H](O)[C@H]2O)[C@H]1O (some centres undefined)	x	5	x	x	x
O=C(CSc1nc(-c2ccc(F)cc2)nc2c1Cc1ccccc1O2)Nc1cccc(C(=O)O)c1	81	-4	95*	63*	i
COc1ccc2c(c1)c1ncn(CCN3CCCC3)c(=O)c1n2C	-11	-5	-9	5	i
CC(=O)c1ccc(NC(=O)CSc2ccsc2[N+](=O)[O-])cc1	76	0	15	32*	+
COc1cc(C(=O)OCC(=O)N2CCOCC2)c([N+](=O)[O-])cc1OC	0	-2	x	x	i
OC1(c2ccc(Br)cc2)CN(c2ccccc2)C2=[N+]1CCS2 (centres undefined)	-6	37*	-11	-9	i
Cc1ccc(S(=O)(=O)N[C@H](C(=O)Oc2ccc3c(C(F)(F)F)cc(=O)oc3c2)c2ccccc2)cc1	17	36*	5	-5	i
O=C(Nc1ccc(S(=O)(=O)Nc2ncccn2)cc1)c1ccc2ncsc2c1	26	-30	81*	51*	i
SMILES	eIF4H inh	PABP1 MLLE inh	14-3-3 Bad inh	eIF4E 4G PPI	PABP polyA inh
CCNc1nc(SCC(N)=O)nc2sc3c(c12)CCN(C)C3	98	37	x	x	+
Cc1ccc(OCc2nc(-c3ccccn3)n[nH]2)cc1	2	-8	-1	34*[fluorescence artefact?]	i
CCC1C(=O)Nc2nc(-c3ccccc3)c(-c3ccccc3)n2N=C1C (centres undefined)	-7	-6	3	0	i
O=C1OCC/C1=C\OCCCO/C=C1\CCOC1=O	-8	-6	5	86*	i
COc1cc(C(=O)O[C@H]2C/C(C)=C/CC[C@@]3(C)O[C@@H]3[C@H](O)[C@@H]2C(C)C)cc(OC)c1OC	-2	-9	x	x	i
COc1ccc(S(=O)(=O)Nc2ccccc2)cc1	x	-7	x	x	x
CCCCCOCC1CC(C/C(C)=N/NC(N)=S)C(=O)O1 (centres undefined)	-10	-46	8	1	i
CCOc1ccc(CC(=O)N2CCN=C2SCc2ccc([N+](=O)[O-])cc2)cc1	+	3	-8	-1	+
CN1C(=O)N(C)C2(c3ccccc3)Nn3c(s/c(=C/c4ccccc4F)c3=O)=NC12c1ccccc1 (centres undefined)	-2	x	-7	-5	i
CCN1CCN(CCNC(=O)c2ccc(/C=C3/Sc4ccccc4N(Cc4cccc(Cl)c4)C3=O)cc2)CC1	-14	-3	58	36*	i
CN(C)CCn1c(=O)n(Cc2ccco2)c(=O)c2c3c(sc21)CCCCC3	-7	5	-24	-4	i
CN1CCN(S(=O)(=O)c2ccccc2)CC1	-2	-2	x	x	i
O=C(CSc1ccccn1)Nc1cccc2ccccc12	1.8*	-75	9	-1	+
O=C(O)c1cncc(C#Cc2ccccc2)c1	5	1	x	x	i
Cn1c([N+](=O)[O-])cnc1N1CCN(c2nncs2)C1=O	1	-6	3	3	i
COc1ccccc1N(C(C)=O)C1SC(=O)N(c2ccccc2)C1=O (centres undefined)	0	22	-1	7	i
Cc1ccc2nc3sc(C(=O)Nc4c(C)[nH]c(=O)[nH]c4=O)c(N)c3cc2c1	14	-1	-6	0	i
CN1CCC(N(C)CC(=O)Nc2ccccc2N2CCOCC2)CC1	1	-2	79*	8	i
COC(=O)c1sc(=S)n(-c2ccccc2OC)c1N	-8	11	-21	4	i
CCOc1ccc(N(CC(=O)Nc2ccc(C)c(C)c2)S(C)(=O)=O)cc1	1	-48	x	x	i
CC(=O)OCc1c(C(F)(F)F)nn(C)c1SCc1ccc(Cl)cc1	-1	3	141*[fluorescence artefact?]	0	i
Cc1oc(C(=O)O)cc1COc1cccc2cccnc12	92*	2	25	11	i
Cc1cccc(CCNC(=O)C2CC(O)CN2C(=O)Nc2ccccc2)c1 (centres undefined)	x	-7	x	x	x
COc1cc(-c2ccc3cc(OC)c(OC)c(OC)c3c2)cc(OC)c1OC	x	5	x	x	x
Cc1cccc(/C(N)=N/OC(=O)c2ccc3c(c2)OCO3)c1	2.0*	5	-9	7	+
O=c1c2ccccc2sc2nc(C3CCCCC3)n(Cc3ccco3)c(=O)c12	33	27	73*	-71	i
CC1=C(C(=O)O)N2C(=O)C(NC(=O)c3ccccc3Cl)C2SC1 (centres undefined)	-2	26	x	x	i
